# High-throughput results (PubChem BioAssay)
# RAD54 inh: inhibitors of human RAD54 branch migration; inhibition, % at 10.4 µM; RAD54 Holliday junction branch migration, FAM/BHQ fluorescence; AID 602329; actives 0.14% (n = 360,000);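 active means mean normalized replicate activity at least 40 and at least half of replicates scoring 40 or more; inconclusive means only one of the two criteria met; inactive means mean below 40 and under half of replicates reaching 40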;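 further: 0% = median of neutral control wells and 100% = median of positive control wells; inhibitors cause a drop in the FAM fluorescence signal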
# CFTR F508del cor: CFTR F508del correction in bronchial cells. CFBE cells, YFP halide quenching; stimulated with forskolin plus potentiator P3; % fluorescence drop versus neutral controls. actives 0.36% (n = 350,000). activity (quench increase), % at 7.58 µM;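 active means mean added fluorescence quench of at least 8% versus neutral control, with both replicates also reaching 8%; inconclusive means only one of the mean or replicate conditions met; inactive means mean below 8% and not both replicates reaching 8%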;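 further: cells transiently co-express mutant CFTR-F508del with the halide-sensitive YFP; corrector assay measuring rescue of mutant channel to the surface after 24 h compound exposure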
# LGR2 antag: blocks bursicon-induced cAMP signaling via Drosophila LGR2. HEK293 LGR2, CRE-luciferase, bursicon-stimulated, 4 h. inhibition, % at 9.99 µM. actives 0.35% (n = 380,000). AID 720647;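 active means drop in luminescence signal, shown as inhibition above about 50% in the replicate tests, limit read from the data, passing the limit was not always enough; inconclusive means probably only some replicates passing the limit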;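 further: agonist challenge used bursicon conditioned medium at about half maximal strength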
# EWS-Fli inh: inhibitors of EWS/Fli oncoprotein transcriptional activity. actives 0.67% (n = 350,000). A673 NR0B1-luciferase reporter, viability-normalised. inhibition, % at 12.6 µM;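 active means mean inhibition of at least 50% after viability correction, with every replicate also passing that limit; inconclusive means mean reaches 50% but only one of two replicates passes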;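 further: firefly luciferase signal divided by Alamar Blue viability fluorescence both relative to DMSO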
# RAD52 inh: inhibitors of human RAD52 DNA annealing; recombinant RAD52 DNA annealing, FRET fluorescence; actives 0.46% (n = 360,000); inhibition, % at 18.7 µM; AID 651710; P43351;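 active means every replicate showing at least 50% inhibition; inconclusive means mean inhibition at least 50% but not in every replicate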
# Target sequence (P43351 whole entry, looked up): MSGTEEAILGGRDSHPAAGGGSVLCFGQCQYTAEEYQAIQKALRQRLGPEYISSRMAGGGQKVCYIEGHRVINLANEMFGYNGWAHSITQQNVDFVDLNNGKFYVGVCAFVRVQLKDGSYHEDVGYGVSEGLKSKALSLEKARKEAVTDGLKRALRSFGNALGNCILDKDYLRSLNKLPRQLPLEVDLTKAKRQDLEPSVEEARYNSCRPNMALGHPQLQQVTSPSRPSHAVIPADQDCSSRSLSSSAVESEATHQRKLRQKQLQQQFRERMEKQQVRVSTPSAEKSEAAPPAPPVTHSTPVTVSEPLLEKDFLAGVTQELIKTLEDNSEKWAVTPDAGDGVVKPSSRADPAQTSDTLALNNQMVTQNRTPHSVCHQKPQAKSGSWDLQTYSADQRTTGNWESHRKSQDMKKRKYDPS
# GSIS activator: primary screen for activators of insulin secretion dependent on glucose, INS-1E cells, GLuc reporter luminescence | INS-1E GLuc reporter insulin secretion, 2-3 h | activation, % at 16.6 µM | actives 0.61% (n = 370,000) | AID 743287;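 active means lowest replicate activation of at least 40%, so every replicate reaches that level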;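 further: 0% = median of neutral control wells and 100% = median of IBMX positive control wells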
# Starred values were filed as active, the others as inactive; i = inactive; ? = inconclusive; . = not tested or not shown. Shown are actives, neighbours in structure and some others; about 1.8% of the full set was active somewhere.
SMILES,RAD54 inh,CFTR F508del cor,LGR2 antag,EWS-Fli inh,RAD52 inh,GSIS activator
CCCC(=O)Nc1ccc2c(c1)C(=O)N(C)C[C@H](OC)[C@@H](C)CN(C(=O)c1cnccn1)[C@@H](C)CO2,-2,-1,-2,-6,-14,2
C#CCN(C)CCCOc1ccc(Cl)cc1Cl,12,8.9*,28,-26,-1,.
O=C(NCc1ccccc1)C(c1ccc(-c2ccccc2)cc1)n1c(=O)c(-c2cc3ccccc3[nH]2)nc2ccccc21 (centres undefined),.,10*,-30,-42,-24,14
C[C@H]1CN([C@@H](C)CO)C(=O)Cc2cc(NC(=O)Cn3cnnn3)ccc2O[C@@H]1CN(C)Cc1ccc(Cl)c(Cl)c1,2,-2,13,69*,21,19
Cc1ccc(NC(=O)CNC(=O)c2ccco2)nc1,6,0,14,.,-17,2
O=C(CCCCCN1C(=O)c2ccccc2C1=O)Nc1ccccc1,0,.,.,.,.,.
CSc1nc(N2CCOCC2)c2sccc2n1,.,-2,-20,-4,-1,76*
COc1ccc(NC(=O)c2cccc3c2C(=O)c2ccc(-c4cnc(OC)nc4)cc2S3(=O)=O)cc1,4,2,-5,-3,1,.
CC1(C(=O)NCc2cccs2)Cc2c(-c3cccc(C(F)(F)F)c3)ccnc2O1 (centres undefined),-1,7,1,55*,-7,-3
Cc1ccc(-n2c(C)cc(/C=N/NC(=O)CN(c3ccc(C)cc3C)S(C)(=O)=O)c2C)cc1,5,.,.,.,.,.
Cc1ccc(NC(=O)COC(=O)Cn2c(C)csc2=O)cc1C,-3,.,.,.,.,.
COc1ccc(CCN(C)C(=O)COc2cccc(-n3cnnn3)c2)cc1OC,2,3,-22,-8,10,83*
COc1cccc(NC(=O)C[C@@H]2CC[C@@H]3[C@@H](COc4ccc(NC(C)=O)cc4C(=O)N3C)O2)c1,-10,0,-10,-6,6,-5
OCCNc1nc(-c2ccccc2)c2cc(Br)ccc2n1,7,1,-17,13,4,59*
CC(OC(=O)c1ccccc1NCCO)C(=O)NCC(=O)Nc1ccc(F)c(F)c1F (centres undefined),3,-1,8,-4,-3,0
COc1ccc(N(CC(=O)NCCSC2CCCCC2)S(=O)(=O)c2ccc(C)cc2)cc1,4,0,5,12,-30,.
CCOc1ccc(C(=O)Nc2cc(C)ccn2)cc1,-4,1,65*,?,-3,10
Cc1ccc(-c2cc3c(nn2)-c2ccccc2C3=O)cc1,-1,4,92*,84*,1,10
C=C1C(=O)C23C(O)C1CCC2C12CCCC(C)(COC(C)=O)C1C(O)C3(O)OC2 (centres undefined),.,-5,98*,57*,0,162*
COc1ccc(NC(=O)N2C[C@H](O)COC[C@H]3O[C@@H](CC(=O)N4CCOCC4)CC[C@@H]32)cc1,-1,-1,-1,-2,2,7
c1ccc(C[C@H]2CNCCN2CCCCC2CCCCC2)cc1,2,-2,27,14,18,57*
COc1ccc(-n2nc3cc(C)c(NC(C)=O)cc3n2)cc1,1,-2,48,51*,-11,39
CCOC(=O)C1=CN(Cc2ccco2)S(=O)(=O)N(CC)C1c1ccc(F)c(Cl)c1 (centres undefined),-5,-2,13,0,-24,-16
O=C(CSc1nc2c(sc3ccccc32)c(=O)n1CCCN1CCCC1)NCc1ccccc1,.,1,0,15,-1,-4
Cc1ccc(-c2[nH]c(-c3ccc(C(=O)O)cc3)nc2-c2ccccc2)cc1,.,.,3,.,-1,-12
SMILES,RAD54 inh,CFTR F508del cor,LGR2 antag,EWS-Fli inh,RAD52 inh,GSIS activator
COc1ccccc1CN1C[C@@H](C)[C@H](OC)CN(C)C(=O)c2cc(NC(=O)Nc3ccccc3OC)ccc2OC[C@H]1C,6,-3,-8,9,52*,-16
COc1ccccc1N(Cc1ccccc1)S(=O)(=O)c1cccc(C(=O)Nc2cc(C)ccn2)c1,-1,0,55*,.,-8,17
CCC(=O)N(C)C[C@H]1Oc2cc(C#C[C@H](C)O)ccc2S(=O)(=O)N([C@@H](C)CO)C[C@@H]1C,-2,0,4,3,6,20
CC(C)n1cc(/C(N)=N/O)c(=O)n(Cc2ccccc2)c1=O,5,2,-23,3,-7,61*
NC(=O)c1cc([N+](=O)[O-])ccc1NCc1ccc(N)cc1,-10,1,-13,74*,4,3
COc1ccc2c3c(n(C)c2c1)[C@@H](CO)N(Cc1cccnc1)CC31CN(C(=O)NC(C)C)C1,.,-1,12,-4,-38,14
O=C(C[C@@H]1CC[C@@H]2[C@H](COC[C@@H](O)CN2S(=O)(=O)c2ccccc2)O1)Nc1ccc(-c2ccccc2)cc1,5,0,-9,3,12,-29
CCOc1ccc(N(CC(=O)Nc2ccccc2C)S(=O)(=O)c2c(C)noc2C)cc1,7,2,3,58*,-6,-20
O=C(Nc1ccc(Cl)c(Cl)c1)Nc1nc(-c2ccccc2)cs1,-24,.,2,.,.,166*
Cc1ccc(C)c(NC(=O)c2ccc3ccccc3n2)c1,-5,.,23,.,.,31
Cn1cc(CN2CCC(Oc3ccc(C(=O)N4CCCC4)cc3)CC2)cn1,-24,-4,3,.,-12,11
COc1ccc(N2CCN(C(=O)c3ccc(CS(=O)c4cccc(C)c4)o3)CC2)cc1 (centres undefined),1,-1,20,.,4,6
O=C1c2cccnc2C(=O)N1CO,5,.,.,.,.,.
COc1ccccc1CNC(=O)C(Cc1ccccc1)NC(=O)c1ccccc1 (centres undefined),4,-2,10,-7,-15,14
CCOC(=O)C1=C(C)NC(SC)=C(C#N)C1CC(C)C (centres undefined),-11,?,9,54*,-10,-19
CC(=O)Nc1sc(C)c(C)c1C(=O)OCC(=O)N(CC(C)C)c1c(N)n(Cc2ccccc2)c(=O)[nH]c1=O,-3,-7,12,63*,-16,-23
CC1(c2nnc(-c3ccc(Cl)cc3)o2)CC(c2cccc(Cl)c2)=NO1 (centres undefined),-8,1,-2,-2,1,13
O=C(Cn1cc(/C=C\[N+](=O)[O-])c2ccccc21)Nc1ccccc1,.,-11,67*,43,-51,9
CC(C)CNC(=S)NNC(=O)CC(C)O (centres undefined),.,-1,-19,1,-1,-6
Cc1ccc(S(=O)(=O)N2CCN(C(=O)c3ccc4c(c3)OCO4)CC2)cc1,12,-1,-12,.,-10,-4
COc1cccc(-n2nc(C#N)c(Cl)cc2=O)c1,.,-8,103*,58*,-21,28
CN(C)CCCNC(=O)C[C@H]1C[C@H](C(=O)N2CCCCC2)[C@@]2(CCc3ccccc3)c3[nH]c4ccc(Cl)cc4c3CCN2C1=O,-2,2,.,63*,18,.
Cc1nc(N2CCN(C)CC2)c2sc(=S)n(-c3ccccc3)c2n1,-5,-1,1,-14,-16,11
O=C1/C(=C/c2ccccc2O)SC(=S)N1Cc1cccnc1,.,-3,83*,49,-38,12
